Results on 32 molecules are retold here after the antibiotic and cytotoxicity screens of Wong et al. (2023).

The whole screen tested about 39,000 compounds, of which about 3,300 (8.5%) were called active. This is one part of a sample in which actives are shown more often than they occur.

The test relates to HepG2. Briefly: cytotoxicity call (relative viability < 0.9). The settings on record: 10 µM.
Consider `C[C@H]1CCCCO[C@@H](CN(C)C(=O)Nc2ccc(C(F)(F)F)cc2)[C@@H](C)CN([C@@H](C)CO)C(=O)c2cc(NS(=O)(=O)c3cn(C)cn3)ccc2O1`, for which the cytotoxicity call is “inactive”.
`CC(C)[C@@H](CC[C@@H](C)[C@H]1CC[C@H]2[C@@H]3[C@H](O)C[C@H]4C[C@@H](NCCCNCCCCN)CC[C@]4(C)[C@H]3CC[C@]12C)OS(=O)(=O)O`: the cytotoxicity call was “active”.
In the case of `C[C@H]1O[C@@H](O[C@H]2[C@@H](O)C[C@H](O[C@H]3[C@@H](O)C[C@H](O[C@H]4CC[C@@]5(C)[C@H](CC[C@@H]6[C@@H]5C[C@@H](O)[C@]5(C)[C@@H](C7=CC(=O)OC7)CC[C@]65O)C4)O[C@@H]3C)O[C@@H]2C)C[C@H](O)[C@@H]1O` it was “active”.
Take `O=C(NCCN1CCOCC1)[C@]1(CCS(=O)(=O)c2ccccc2)N=C(c2ccc(OCCCO)cc2)O[C@@H]1c1ccccc1`: the cytotoxicity call is “inactive”.
As for `C[C@H](CO)N1C[C@H](C)[C@H](CN(C)C(=O)Nc2ccccc2)Oc2ccc(NC(=O)CCN3CCOCC3)cc2C1=O`, the cytotoxicity call is “inactive”.
As for `CO[C@@H]1[C@@H](O[C@@H]2O[C@H](C)[C@@H](O[C@H]3C[C@@](C)(O)[C@@H](OC(=O)CC(C)C)[C@H](C)O3)[C@H](N(C)C)[C@H]2O)[C@@H](CC=O)C[C@@H](C)[C@@H](O)/C=C\C=C/C[C@@H](C)OC(=O)C[C@H]1OC(C)=O`, the cytotoxicity call was “inactive”.
In the case of `O=c1nc[nH]c2ncccc12` it was “inactive”; in that of `CN1C(=O)c2cc(NC(=O)c3cscn3)ccc2OC[C@@H]2O[C@H](CC(=O)N3CCOCC3)CC[C@@H]21`, “inactive”; in that of `C[N+](C)(C)C[C@H](O)CC(=O)O`, “inactive”.
Then `C[C@@H]1CCCCO[C@@H](CN(C)S(C)(=O)=O)[C@@H](C)CN([C@H](C)CO)C(=O)c2cc(NC(=O)c3ccncc3)ccc2O1`, with “inactive”; and `C[C@@H]1CN([C@@H](C)CO)C(=O)c2cc(NC(=O)Cn3cnnn3)ccc2O[C@@H]1CN(C)Cc1ccc(Oc2ccccc2)cc1`, with “inactive”.
In the case of `COCC#Cc1ccc([C@@H]2[C@@H](CO)N3C(=O)CN(C(=O)c4cccnc4)C[C@H]23)cc1` it was “inactive”.
Regarding `CC(=O)O[C@H]1CC(C)(C)C[C@H]2[C@]13CO[C@@]21CC[C@@H]2[C@@]4(C)CC[C@H](O[C@@H]5O[C@H](C(=O)O)[C@@H](O)[C@H](O[C@@H]6O[C@H](CO)[C@H](O)[C@H](O)[C@H]6O[C@@H]6O[C@@H](C)[C@H](O)[C@@H](O)[C@H]6O)[C@H]5O[C@@H]5O[C@H](CO)[C@@H](O)[C@H](O)[C@H]5O)C(C)(C)[C@@H]4CC[C@@]2(C)[C@]1(C)C[C@H]3O`, the cytotoxicity call is “active”.
Then `CC(=O)OC1CCC2(C)C(CCC3C2CC(=O)C2(C)C3CC3OC4(CCC(C)CO4)C(C)C32)C1` (configuration not stated), with “inactive”; and `CCNC(=O)C[C@H]1C=C[C@@H](NC(=O)C2CC2)[C@@H](CO)O1`, with “inactive”; and `Cc1ccc(S(=O)(=O)Nc2ccc3c(c2)CC(=O)N([C@H](C)CO)C[C@@H](C)[C@H](CN(C)Cc2ccc(Cl)c(Cl)c2)O3)cc1`, with “inactive”.
With `OC[C@H]1O[C@@H](O[C@H]2[C@H](O)[C@@H](O)[C@@H](O)O[C@@H]2CO)[C@H](O)[C@@H](O)[C@@H]1O`, the cytotoxicity call was “inactive”.
In the case of `C=C(C(=O)O)[C@@H](CCCCCCOC(=O)C(=O)OCCCCCC[C@@H](C(=C)C(=O)O)C(=O)O)C(=O)O` it was “inactive”.
Then `O=C(C[C@@H]1CC[C@H]2[C@@H](COC[C@H](O)CN2CC2CCOCC2)O1)N1CCOCC1`, with “inactive”.
In the case of `C=C1COC(=O)[C@@H]2[C@@H](CO)[C@@H](O)C[C@H]12` it was “inactive”; in that of `COCCCN(C[C@]1(O)CC[C@H]2C3=CC=C4C[C@@H](O)CC[C@]4(C)[C@@H]3CC[C@@]21C)C(=O)O[C@H]1C[C@@H](C)CC[C@@H]1C(C)C`, “inactive”; in that of `CN(C)C(=O)C[C@@H]1C=C[C@H](NC(=O)C2CC2)[C@@H](CO)O1`, “inactive”.
As to `Cc1noc(C)c1S(=O)(=O)N(C)C[C@H]1OCCCC[C@H](C)Oc2ccc(NC(=O)Nc3ccc(C(F)(F)F)cc3)cc2C(=O)N([C@@H](C)CO)C[C@@H]1C`, the cytotoxicity call is “active”.
In the case of `Cc1ccc(S(=O)(=O)Nc2ccc3c(c2)C(=O)N([C@H](C)CO)C[C@H](C)[C@@H](CN(C)C(=O)Nc2cccc4ccccc24)OCCCC[C@@H](C)O3)cc1` it was “inactive”; in that of `CC(=O)N(C)C[C@H]1Oc2ncc(C#C[C@@H](C)O)cc2C(=O)N([C@H](C)CO)C[C@@H]1C`, “inactive”; in that of `C[C@H](CO)N1C[C@H](C)[C@@H](CN(C)CC2CCCCC2)Oc2ccc(NC(=O)Nc3ccc(F)cc3)cc2CC1=O`, “inactive”.
Regarding `CCCN(C)C[C@H]1OCCCC[C@H](C)Oc2ccc(NS(C)(=O)=O)cc2C(=O)N([C@H](C)CO)C[C@H]1C`, the cytotoxicity call was “inactive”.
For `COc1nc(N)nc2c1ncn2[C@@H]1O[C@H](CO)[C@@H](O)[C@@H]1O`, the cytotoxicity call is “inactive”.
In the case of `COc1ccc(S(=O)(=O)Nc2ccc3c(c2)CC(=O)N([C@H](C)CO)C[C@@H](C)[C@H](CN(C)Cc2ccc(Cl)c(Cl)c2)O3)cc1` it was “active”.
In the case of `O=C(O)c1n[nH]c2c1C[C@H]1C[C@@H]21` it was “inactive”; in that of `C[C@@H]1CN([C@H](C)CO)C(=O)c2cc(Br)cnc2O[C@H]1CN(C)C(=O)Nc1ccccc1F`, “inactive”; in that of `CN(C)c1cc(CNCC(C)(C)C)c(O)c2c1C[C@H]1C[C@H]3[C@H](N(C)C)C(=O)[C@H](C(N)=O)C(=O)[C@@]3(O)C(=O)[C@@H]1C2=O`, “inactive”.
